Results: PubChem BioAssay (NCI)
“And” between values parts separate entries of the source, which are not always exact repeats. Equal entries are not always repeated. Compounds without any hit were thinned out: in the full panel of roughly 83,000, 20% have a hit.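 The endpoint reported here, percent growth, reads 100 for growth as untreated, 0 for no net growth and -100 for all cells dead.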 The source made the active and inactive calls. Rule for the calls: active = growth percent below 10; inactive = the rest.

What follows are compounds tested on MDA-MB-468 breast (assay: NCI-60 one-dose screen, 48 h (100 = growth as untreated, 0 = no growth, -100 = all killed)). Settings: 10 µM unless noted.
In the case of CNC(=O)c1c(NC(=O)c2cccc(C(F)(F)F)c2F)sc2c1CCC(=O)C2, the growth is reported as 0.936% (active). With C=C1C(=O)O[C@H]2[C@H]1CC/C(COC(=O)C(C)c1ccc(CC(C)C)cc1)=C\CC[C@@]1(C)O[C@@H]21 (stereo partly specified) the growth was 6.36% (active). In the case of O=S(=O)(Cc1cccc2c(CS(=O)(=O)c3ccc(Cl)cc3)cccc12)c1ccc(Cl)cc1, the growth is reported as 97% (inactive). In the case of O=[N+]([O-])c1ccccc1/C=N\Nc1ccccc1, the growth is reported as 66.3% (inactive) and 89.3% (inactive). COc1ccc2oc(=O)cc(Cn3cc(Cn4cnc5c4c(=O)n(C)c(=O)n5C)nn3)c2c1 was tested, and the growth was 101% (inactive). CN1CCN(c2ccc(/C=C/C(=O)c3ccc(O)cc3)cc2)CC1 was tested, and the growth was 89.5% (inactive). In the case of COc1cc2c(c(OC)c1OC)-c1cc(I)c(O)cc1[C@@H](NC(C)=O)CC2, the growth is reported as -32.9% (active). For COc1cc(-c2ccc3ncnc(NCc4ccccc4)c3c2)cnc1OC, the growth was 15.8% (inactive). In the case of NS(=O)(=O)c1ccc(C(=O)NN2C(=O)c3ccccc3C2=O)cc1, the growth is reported as 122% (inactive). With CO[C@@H]1[C@H](N(C)C(=O)c2ccccc2)C[C@@H]2O[C@]1(C)n1c3ccccc3c3c4c(c5c6ccccc6n2c5c31)C(=O)NC4=O the growth was -12.7% (active). COc1ccc(-c2nc3ccc(-c4nnc(SCC(=O)Nc5ccc(C(=O)/C=C/c6ccc(Cl)cc6)cc5)o4)cc3[nH]2)cc1OC was tested, and the growth was 102% (inactive). With Cc1ccc(S(=O)(=O)n2cc(C(=O)C(=O)Nc3ccncc3)c3ccccc32)cc1 the growth was 1.96% (active). In the case of O=C(O)c1ccc(CNc2ccc(C(=O)CCl)cc2)cc1, the growth is reported as 63.8% (inactive). Cn1cc(-c2csc(-c3c[nH]c4ccc(F)cc34)n2)c2ccnc(Cl)c21 was tested, and the growth was 15% (inactive). For COc1ccc(/C=C2\CCCC3=C2NC(C)=NC3c2ccc(OC)c(OC)c2)cc1OC (stereo unspecified), the growth was -10.3% (active). In the case of CC1=C[C@H]2c3c(c(O)c(O)c4oc5ccccc5c(=O)c34)[C@H](c3cc(O)c(O)c4oc5ccccc5c(=O)c34)[C@H]2C(C)(C)C1, the growth is reported as 25.2% (inactive). With O=C(O)/C=C\C(=O)N1C/C(=C\c2ccccc2Cl)C(=O)/C(=C/c2ccccc2Cl)C1 the growth was -75.2% (active). For CN(C)CCCC1(c2ccc(F)cc2)OCc2cc(-c3cc4ccccc4s3)ccc21 (stereo unspecified), the growth was -8.95% (active). For O=C1CCC(N2C(=O)c3cccc(NCCOCCOCCNC(=O)c4cc5c(o4)C(=O)c4ccccc4C5=O)c3C2=O)C(=O)N1 (stereo unspecified), the growth was -41.6% (active). With Nc1c(C(=O)c2ccccc2)sc2nc(-c3cccs3)ccc12 the growth was 3.08% (active). In the case of COc1ccc2c(=O)cc(-c3ccccc3)[nH]c2c1, the growth is reported as 7.37% (active) and -4.48% (active). CN=C1C=CC(=C(c2ccc(N(C)C)cc2)c2ccc(N(C)C)cc2)C=C1 was tested, and the growth was -47.5% (active). O=C(CSc1nc2ccccc2c(=O)n1-c1ccc(Cl)cc1)N/N=C/c1ccc(N2CCCCC2)cc1 was tested, and the growth was 79.5% (inactive). With CC(C)[N+](C)(C)CC(O)COc1cccc2ccccc12 (stereo unspecified) the growth was 104% (inactive). With O=C(/C=C/c1cn(-c2ccccc2)nc1-c1ccc(Cl)cc1)c1cc2ccccc2oc1=O the growth was 64.6% (inactive). For CCOC(=O)c1csc(-c2ccc(COC(=O)c3ccccc3)o2)n1, the growth was 115% (inactive). For Cc1cccc(NC(=O)Nc2ccc(-c3ccc4c(c3)NC(=O)/C4=C\c3ccc[nH]3)cc2)c1, the growth was -0.651% (active). In the case of O=C(O)C1CSC(c2ccccc2)N1 (stereo unspecified), the growth is reported as 96.7% (inactive). In the case of O=C(/C=C/c1cn(-c2ccccc2)nc1-c1ccccc1)CCC(=O)NO, the growth is reported as 101% (inactive). For O=C1/C(=C\c2cn(C(=O)c3ccc(Cl)cc3)c3ccccc23)c2ccccc2N1c1c(Cl)cccc1Cl, the growth was 97.7% (inactive). For COC(=O)CCCNS(=O)(=O)c1cc(C(=O)Nc2ccc(NC(=O)c3cc(S(=O)(=O)NCCCC(=O)OC)c(O)c(O)c3O)cc2)c(O)c(O)c1O, the growth was 98.7% (inactive). In the case of O=C(OCc1ccccc1)n1nnc2ccccc21, the growth is reported as 107% (inactive). CCOC(=O)c1sc2nc(-c3cc(OC)c(OC)c(OC)c3)nc(N3CCOCC3)c2c1C was tested, and the growth was 11.3% (inactive). With Brc1ccc(-c2cc(-c3ccc4c(c3)OC=CO4)n[nH]2)s1 the growth was -13.5% (active). In the case of CN1CCN(C(=O)c2ccc(NC(=O)Nc3ccc(-c4nc(N5CCOCC5)c5cccn5n4)cc3)cc2)CC1, the growth is reported as -60.7% (active). In the case of Cc1ccc(/C=C(\C#N)n2nc3cccc(F)c3n2)cc1, the growth is reported as 85.2% (inactive).
